According to PubChem BioAssay (NCATS):
Results filed as inconclusive are left out. Activity calls are given as the source filed them. The call rests on the fitted dose curve; in most records, active means well fitted cell-killing curve with a large enough effect; inconclusive means small, poorly fitted or top-dose-only effect; inactive means flat fitted curve, though single readings scatter.

Assay: Cell Viability - LYMP2-007 (AID 979);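 further: cells exposed to compound for 24 h before reading; nearly all actives have a fitted effect of over 60% in size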;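 on activity change, negative = cytotoxicity: 0% = DMSO only and the negative end = 92 µM tetraoctylammonium bromide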
Conditions: LYMP2-007 lymphoblastoid cell viability; series mostly up to 92.2 µM; activity change, negative = cytotoxicity: at the top concentration
From the text: NIH Chemical Genomics Center [NCGC]
NIH Molecular Libraries Screening Centers Network [MLSCN]
National Institutes of Environmental Health Sciences [NIEHS]
National Toxicology Program [NTP]
We have developed a 1536-well cell-based assay for quantitative high throughput screening (qHTS) against a number of cell lines to determine in vitro cytotoxicity of small molecules. This particular assay uses a human lymphoblastoid cell line (LYMP2-007) purchased from Coriell Institute for Medical Research.
NCGC Assay Protocol Summary:
The CellTiter-Glo luminescent cell viability assay (Promega) is a homogeneous method to measure the number of viable cells in culture. The end point readout of this assay is based on quantitation of intracellular ATP, an indicator of metabolic activity, using the luciferase reaction. Luciferase catalyzes the oxidation of beetle Luciferin to oxyluciferin and light in the presence of ATP. The luminescent signal is proportional to amount of ATP present.
Using the CellTiter-Glo luminescent cell viability assay, the amount of cellular ATP was measured in the lymphoblastoid cell line with complete culture medium following compound treatment for 24 hours. The assay was performed in opaque white Kalypsys 1536-well plates. In the screen, tetraoctylammonium bromide was used as positive control. Library compounds were measured for their ability to cause acute toxicity in the cell line, as reflected by a decrease in intracellular ATP levels, in a concentration-dependent manner. […] AC50 values were determined from concentration-response data modeled with the standard Hill equation.
qHTS protocol for CellTiter Glo lymphoblastoid cellular assay
[Step] [Parameter] [Value] [Description]
1. Reagent; 5 uL; 2500 lymphoblastoid cells/well
2. Time; 5 hr; 37 C incubation
4. Controls; 23 nL; Tetraoctylammonium bromide 6.4pM to 92 uM
5. Time; 24 hr; 37 C incubation
6. Reagent; 5 uL; CellTiter Glo reagent
7. Time; 30 min; Room Temperature
8. Detection; Luminescence; Viewlux plate reader
Keywords: cell viability, cytotoxicity, lymphoblastoid cell line, luminescence, NTPHTS, NTPHTS_NCGC, NIEHS, DSSTox, MLSMR, MLSCN, NIH Roadmap, qHTS, NCGC
Potency means the concentration at half of the fitted maximal effect.

SMILES	activity change, negative = cytotoxicity	Potency
CCC(C)(C)C	1.45% (inactive)	
Clc1ccccn1	8.42% (inactive)	
Cc1cc(C)cc(N)c1	-4.42% (inactive)	
Cc1ccccc1C(=O)O	8% (inactive)	
O=[N+]([O-])c1cccc(Cl)c1	-11.1% (inactive)	
Fc1ccccc1	-3.87% (inactive)	
Nc1nc2ccccc2[nH]1	-10.6% (inactive)	
OC1CCCC1	0.983% (inactive)	
CCCCCCCCCCCCOCC1CO1 (stereo not given)	-8.02% (inactive)	
CC(C)(C)OCC1CO1 (stereo not given)	-1.84% (inactive)	
CC(C)c1ccccc1	3.28% (inactive)	
CO[Si](CCCNCCC[Si](OC)(OC)OC)(OC)OC	1.45% (inactive)	
CC(C)=C1CCC(C)CC1=O (stereo not given)	-4.42% (inactive)	
CCOC(C)(C)C	12.6% (inactive)	
CC1=C(/C=C/C(C)=C/C=C/C(C)=C\C=O)C(C)(C)CCC1		50.1 µM (active)
CC(CCl)OC(C)CCl (stereo not given)	1.15% (inactive)	
O=C(O)c1ccc(Cl)cc1Cl	7.04% (inactive)	
Nc1nc(CC(=O)O)cs1	-0.431% (inactive)	
C=CC(=O)NC(C)C	-11.2% (inactive)	
COC(=O)CS	0.162% (inactive)	

SMILES	activity change, negative = cytotoxicity	Potency
C1COC1	-9.36% (inactive)	
N#CC1(O)CCCCC1	-8.86% (inactive)	
O=C1C=CCCC1	-56.2% (inactive)	
CC(O)COC(C)(C)C (stereo not given)	5.99% (inactive)	
Nc1cc(Cl)c(N)c(Cl)c1	1.31% (inactive)	
COCCOC(=O)c1ccccc1C(=O)OCCOC	-2.65% (inactive)	
CSCCC=O	-4.21% (inactive)	
O=[N+]([O-])c1ccc(Cl)cc1Cl	0.0717% (inactive)	
CCCCC(CC)COCC1CO1 (stereo not given)	-12.3% (inactive)	
Cc1ccc(C(=O)O)cc1	0.347% (inactive)	
O=C(Cl)c1c(Cl)cccc1Cl	-2.57% (inactive)	
O=C(O)c1cc(Cl)cc(Cl)c1	-1.85% (inactive)	
O=C(Cl)c1cccc([N+](=O)[O-])c1	-1.46% (inactive)	
O=C(O)c1ccc(CO)o1	-8.94% (inactive)	
CCCCCCCCC	-6.09% (inactive)	
CC(=C/C=C/C(C)=C/C=C/C=C(C)/C=C/C=C(C)/C=C/C(=O)O)/C=C/C(=O)O	0.381% (inactive)	
C=CCCCCCC	-0.605% (inactive)	
COc1cccc2sc(N)nc12	3.55% (inactive)	
CCCCC(C=O)CC (stereo not given)	4.63% (inactive)	
C[C@@H]1CC2(OC[C@]3(C)O[C@H]23)O[C@H]2C[C@@]3(C)[C@@H]4CC[C@H]5C(C)(C)C(O[C@@H]6OC[C@@H](O)[C@H](O)[C@H]6O)CC[C@@]56C[C@@]46CC[C@]3(C)[C@@H]12 (stereo not given in full)	-17% (inactive)	
